± gives the standard deviation.
Experiments:
Conditions in all cases: modulator concentration 10 µM
[1] = tested on: RAW-Dual (murine macrophage reporter line); assay: NF-kB reporter (SEAP) activity fold change vs agonist alone; higher = enhanced NF-kB activity
Outline: (§1)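 Overnight stimulation with a PRR agonist followed pre-incubation for 1 hour at 37 °C with compound at 10 μM final. This was done in RAW-Dual murine macrophage reporter cells seeded at 50 000 per well in 384-well plates. NF-κB (SEAP, QUANTI-Blue absorbance at 620 nm) and IRF (Lucia luciferase, QUANTI-Luc luminescence) were read from the supernatant. Each reporter's fold change relative to the mean agonist-only control on the same plate was averaged over replicate plates.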

[2] = tested on: RAW-Dual (murine macrophage reporter line); assay: IRF reporter (Lucia luciferase) activity fold change vs agonist alone; higher = enhanced IRF activity
Outline: as §1

[3] = tested on: RAW-Dual (murine macrophage reporter line); assay: viability score (confluency relative to resting cells, overnight) (fraction); higher = more viable, active = viable (0.7 or more)
Outline: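 RAW-Dual macrophages in 384-well plates were treated overnight with compound at 10 μM final. IncuCyte imaging recorded confluency, and IncuCyte software built two confluency masks across every imaged well. The viability score expresses confluency relative to resting cells and was judged against a cutoff, which a compound met only if both masks exceeded 70% of resting cells.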

[4] = agonist: CpG ODN 1826 0.5 ug/mL

Compound | NF-kB reporter [1, 4] | NF-kB reporter ([1]; agonist: LPS 0.1 ug/mL) | NF-kB reporter ([1]; agonist: MPLA […]) | IRF reporter ([2]; agonist: 3'3'-cGAMP 10 ug/mL) | IRF reporter ([2]; agonist: LPS 0.1 ug/mL) | IRF reporter ([2]; agonist: MPLA […]) | viability score [3]
O=C(NC1CCN(c2ncnc3c2CCCC3)CC1)c1ccc(=O)[nH]c1 | 1.09 ± 0.13 | 1.09 ± 0.11 | 0.949 ± 0.057 | 0.957 ± 0.096 | 1.24 ± 0.11 | 1.07 ± 0.1 | 1.02 (active)
CCCOc1ccc(C=C2SC(N3CCN(c4ccccc4C)CC3)=NC2=O)cc1 | 1.06 ± 0.079 | 0.989 ± 0.078 | 0.975 ± 0.061 | 0.954 ± 0.049 | 0.988 ± 0.051 | 0.968 ± 0.14 | 1 (active)
O=C(NCCCn1ccc2cccnc21)c1cccc(Br)c1 | 0.84 ± 0.042 | 1.12 ± 0.088 | 0.937 ± 0.045 | 0.839 ± 0.081 | 1.06 ± 0.12 | 1.03 ± 0.23 | 0.98 (active)
c1ccc(CCn2c3ccccc3c3nnc(SCCN4CCOCC4)nc32)cc1 | 0.859 ± 0.067 | 0.912 ± 0.11 | 1.01 ± 0.091 | 0.697 ± 0.042 | 1.2 ± 0.13 | 1.33 ± 0.18 | 1.01 (active)
COc1ccc(OC)c(S(=O)(=O)N2CCC(Oc3nc4c(C)cccc4s3)CC2)c1 | 0.687 ± 0.039 | 0.889 ± 0.092 | 1.02 ± 0.072 | 0.741 ± 0.042 | 1.15 ± 0.26 | 1.41 ± 0.57 | 0.908 (active)
COCCCNC(=O)CSc1ccc(Cl)cc1 | 1.07 ± 0.17 | 0.974 ± 0.11 | 0.952 ± 0.13 | 0.889 ± 0.063 | 1.12 ± 0.28 | 1.1 ± 0.13 | 1 (active)
CCOC(=O)N[C@@H]1CC[C@@H]2[C@@H](C1)C[C@H]1C(=O)O[C@H](C)[C@H]1[C@H]2/C=C/c1ccc(-c2cccc(F)c2)cn1 | 0.376 ± 0.022 | 0.451 ± 0.1 | 0.323 ± 0.019 | 0.653 ± 0.082 | 0.783 ± 0.15 | 0.737 ± 0.16 | 0.299 (inactive)
Cl.Cl.OCCN1CCN(CCCN2c3ccccc3Sc3ccc(C(F)(F)F)cc32)CC1 | 0.972 ± 0.047 | 0.893 ± 0.073 | 0.91 ± 0.05 | 0.895 ± 0.042 | 1.03 ± 0.15 | 0.947 ± 0.3 | 0.677 (inactive)
CN(CC(=O)O)c1nc2ccc(OC(F)(F)F)cc2s1 | 0.821 ± 0.15 | 1.03 ± 0.13 | 0.736 ± 0.064 | 0.892 ± 0.048 | 0.941 ± 0.17 | 0.952 ± 0.14 | 1.01 (active)
Cc1ccc(NC(Nc2ccc(C)cc2)=C(C(Cl)=C(Cl)Cl)[N+](=O)[O-])cc1 | 1.01 ± 0.17 | 0.881 ± 0.07 | 1.18 ± 0.36 | 0.264 ± 0.01 | 1.29 ± 0.14 | 1.33 ± 0.16 | 0.998 (active)
CNC1CCC(c2ccc(Cl)c(Cl)c2)c2ccccc21.Cl (stereo not drawn) | 0.571 ± 0.096 | 0.765 ± 0.097 | 1.11 ± 0.25 | 0.52 ± 0.016 | 1.94 ± 0.19 | 2.12 ± 0.33 | 0.661 (inactive)
CCC(=O)Nc1ccc(N2CCCCC2)c(Cl)c1 | 1.1 ± 0.23 | 1.14 ± 0.091 | 1.04 ± 0.1 | 0.773 ± 0.026 | 1.41 ± 0.18 | 1.38 ± 0.28 | 0.992 (active)
CS(=O)(=O)N(CC(=O)NCC1CCCO1)c1ccc(Cl)c(C(F)(F)F)c1 (stereo not drawn) | 0.751 ± 0.071 | 0.821 ± 0.039 | 1.01 ± 0.09 | 0.993 ± 0.046 | 1.35 ± 0.095 | 1.52 ± 0.15 | 0.998 (active)
CN(C)[C@@H](CCOc1cccc2ccccc12)c1ccccc1.Cl | 0.603 ± 0.11 | 1.01 ± 0.17 | 0.66 ± 0.044 | 0.47 ± 0.015 | 1.25 ± 0.11 | 0.854 ± 0.068 | 0.178 (inactive)
COC(=O)C1=C(C)N(C)C(C)=C(C(=O)OC)C1c1ccc(-c2ccccc2)cc1 | 0.873 ± 0.069 | 0.943 ± 0.057 | 0.939 ± 0.06 | 0.989 ± 0.03 | 1.06 ± 0.16 | 0.905 ± 0.19 | 1 (active)
S=C(NCCN1CCOCC1)Nc1ccc(Cl)cc1 | 1 ± 0.23 | 0.966 ± 0.1 | 0.886 ± 0.12 | 0.71 ± 0.019 | 1.22 ± 0.16 | 1.13 ± 0.12 | 0.986 (active)
COc1ccc(CCNC2CC(=O)N(C)C2=O)cc1OC (stereo not drawn) | 1.08 ± 0.061 | 1.03 ± 0.11 | 0.994 ± 0.046 | 0.944 ± 0.07 | 0.998 ± 0.091 | 0.895 ± 0.15 | 0.997 (active)
CC(Oc1cccc(Cl)c1)C(=O)Nc1nncs1 (stereo not drawn) | 0.999 ± 0.082 | 0.972 ± 0.054 | 0.967 ± 0.058 | 0.947 ± 0.023 | 1.28 ± 0.18 | 1.05 ± 0.2 | 1.01 (active)
O=C(NCC(O)(c1ccccc1)C(F)(F)F)c1ccc(Br)o1 (stereo not drawn) | 0.943 ± 0.054 | 0.86 ± 0.12 | 0.929 ± 0.036 | 0.858 ± 0.038 | 1.04 ± 0.065 | 1.05 ± 0.15 | 0.948 (active)
COCC(=O)N1CCC2(CC1)NC(=O)N(Cc1ccc(Cl)cc1)C2=O | 0.764 ± 0.18 | 1.05 ± 0.075 | 1.05 ± 0.091 | 0.995 ± 0.05 | 1.02 ± 0.12 | 1.15 ± 0.28 | 1 (active)
CCOC(=O)C1=C(C)N(CC(C)C)C(=O)C1=Cc1cccc(Br)c1 | 1.05 ± 0.11 | 1.04 ± 0.069 | 0.869 ± 0.051 | 0.909 ± 0.03 | 0.963 ± 0.082 | 1.19 ± 0.2 | 0.992 (active)
Br.NC(=O)C(c1ccccc1)(c1ccccc1)[C@@H]1CCN(CCc2ccc3c(c2)CCO3)C1 | 0.471 ± 0.18 | 1.25 ± 0.27 | 1.53 ± 0.37 | 0.485 ± 0.015 | 1.15 ± 0.41 | 1.41 ± 0.22 | 0.975 (active)
Cc1cc(C)c2c(c1)[C@@H](N(Cc1cc(C(F)(F)F)cc(C(F)(F)F)c1)c1nnn(C)n1)CCCN2C[C@H]1CC[C@H](C(=O)O)CC1 | 0.717 ± 0.054 | 0.861 ± 0.097 | 1.08 ± 0.036 | 0.985 ± 0.058 | 0.955 ± 0.033 | 1.09 ± 0.14 | 1.01 (active)
CCCCOc1ccc(CC(=O)NO)cc1 | 1.69 ± 0.38 | 1.56 ± 0.37 | 1.34 ± 0.076 | 0.241 ± 0.0073 | 0.87 ± 0.19 | 0.815 ± 0.062 | 0.999 (active)

— the supplement of paper PMC10646978
